For 14 compounds, outcome and AC50 results are on record in PubChem BioAssay (EPA / NIEHS).

Assay [1] in a line: BSK_CASM3C_SRB: Viability Assessment in the BioMAP Diversity Plus: CASM3C Assay (AID 2283050).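 Note: cells exposed to compound for 24 h.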 As to conditions: primary human coronary artery smooth muscle cells.
Read-out in assay [2]: Thrombomodulin, THBD (gene 7056)
As to the kind of experiment: BSK_CASM3C_Thrombomodulin: BioMAP Diversity Plus: CASM3C Assay for Thrombomodulin Biomarker Activity (AID 2283051).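 Note: thrombomodulin protein level measured by ELISA 24 h after dosing.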 As to conditions: primary human coronary artery smooth muscle cells; actives raise or lower the signal.

Read-out in assay [3]: Tissue Factor, F3 (gene 2152)
As to the kind of experiment: BSK_CASM3C_TissueFactor: BioMAP Diversity Plus: CASM3C Assay for Tissue Factor Biomarker Activity (AID 2283052).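 Note: cell surface tissue factor protein level read by ELISA.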 As to conditions: primary human coronary artery smooth muscle cells; actives raise or lower the signal.

Read-out in assay [4]: Interferon-gamma inducible Protein 10 (IP10), CXCL10 (gene 3627)
As to the kind of experiment: BSK_hDFCGF_IP10: BioMAP Diversity Plus: hDFCGF Assay for Interferon-gamma inducible Protein 10 (IP10) Biomarker Activity (AID 2283053). As to conditions: primary human foreskin fibroblasts; actives raise or lower the signal. The essentials: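 Chemical-treated human skin fibroblasts (primary) were sampled at 24 h for IP-10 by ELISA. Both increases and decreases relative to DMSO were scored.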

Read-out in assay [5]: Urokinase-type plasminogen activator receptor (uPAR), PLAUR (gene 5329)
As to the kind of experiment: BSK_CASM3C_uPAR: BioMAP Diversity Plus: CASM3C Assay for Urokinase-type plasminogen activator receptor (uPAR) Biomarker Activity (AID 2283054).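 Note: cell-surface uPAR protein level quantified by ELISA.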 As to conditions: primary human coronary artery smooth muscle cells; actives raise or lower the signal.

Read-out in assay [6]: Vascular cell adhesion molecule 1 (VCAM1), VCAM1 (gene 7412)
As to the kind of experiment: BSK_CASM3C_VCAM1: BioMAP Diversity Plus: CASM3C Assay for Vascular cell adhesion molecule 1 (VCAM1) Biomarker Activity (AID 2283055).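 Note: VCAM-1 protein level quantified by ELISA on the cells.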 As to conditions: primary human coronary artery smooth muscle cells; actives raise or lower the signal.

Read-out in assay [7]: Collagen III, COL3A1 (gene 1281)
As to the kind of experiment: BSK_hDFCGF_CollagenIII: BioMAP Diversity Plus: hDFCGF Assay for Collagen III Biomarker Activity (AID 2283056). As to conditions: primary human foreskin fibroblasts; actives raise or lower the signal. The essentials: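 Human foreskin fibroblast primary cultures sampled 24 h after dosing; Collagen III quantified by ELISA. Signal fitted bidirectionally against DMSO baseline.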

Read-out in assay [8]: Epidermal growth factor receptor (EGFR), EGFR (gene 1956)
As to the kind of experiment: BSK_hDFCGF_EGFR: BioMAP Diversity Plus: hDFCGF Assay for Epidermal growth factor receptor (EGFR) Biomarker Activity (AID 2283057). The note with it: primary human foreskin fibroblasts; actives raise or lower the signal. The essentials: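 Cell-based multiplexed assay in primary human foreskin fibroblasts. EGFR is read by ELISA 24 h after treatment and compared with DMSO controls.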

Read-out in assay [9]: Interleukin-8 (IL8), CXCL8 (gene 3576)
As to the kind of experiment: BSK_hDFCGF_IL8: BioMAP Diversity Plus: hDFCGF Assay for Interleukin-8 (IL8) Biomarker Activity (AID 2283058). As to conditions: primary human foreskin fibroblasts; actives raise or lower the signal. The essentials: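 Primary human foreskin fibroblasts (hDFCGF system) dosed with chemical; IL-8 measured by ELISA 24 hours later. Bidirectional curve fitting relative to DMSO baseline; cytotoxicity tracked in parallel cultures by SRB total protein staining.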

Several values for one entry are separate records, joined by “and”; a condition that tells them apart may be missing. Equal entries are not always repeated. Where a structure was tested more than once in an assay, its records may differ in their call. Activity calls are given as the source filed them. Rule for the calls: active = hit-call score of the fitted dose curve at least 0.9, where 1 is the maximum; inactive = score below 0.9.

For orientation: AC50 means the midpoint of the concentration-response curve, whichever way the signal moves. Regarding `COP(=S)(OC)Oc1nc(Cl)c(Cl)cc1Cl`, the outcome in assay [1], in assay [3], in assay [5], in assay [6] and in assay [8] was inactive. For the same compound, the AC50 in assay [2] was 16.1 µM (active); in [4] it was 25.4 µM (active); in assay [7] it was 20 µM (active).

Consider `Cc1cc(Cl)ccc1OCC(=O)O`, for which the result in assay [1], in [2], in assay [3], in assay [4], in assay [5] and in [6] was inactive. For the same compound, the result in assay [7] and in assay [8] was inactive.

`CO/C=C(/C(=O)OC)c1ccccc1Oc1cc(Oc2ccccc2C#N)ncn1`: the result in [1], in [2], in assay [3], in assay [4], in assay [5] and in assay [6] was inactive. Further, the outcome in assay [8] and in assay [9] was inactive. Besides, the concentration at half-maximal activity (AC50) in [4] was 12.1 µM (active); in assay [7], 16.9 µM (active) [middle of 4 runs].

Regarding `CC(C)C1(C)N=C(c2nc3ccccc3cc2C(=O)O)NC1=O` (stereo not drawn), the outcome in assay [1], in assay [2], in assay [3], in assay [4], in assay [5] and in assay [6] was inactive. Further, the result in assay [7] and in [8] was inactive.

On to `COC(=O)C(C)Oc1ccc(Oc2ccc(Cl)cc2Cl)cc1` (stereo not drawn), for which the result in assay [1], in assay [2], in assay [3], in [4], in assay [5] and in assay [6] was inactive. Moreover, the result in [7] and in assay [8] was inactive.

For the compound `CCCC1COC(Cn2cncn2)(c2ccc(Cl)cc2Cl)O1` (stereo not drawn), the result in assay [1], in [3], in [4], in assay [5], in assay [6] and in [7] was inactive. Besides, the result in assay [8] was inactive. Also, the AC50 in assay [2] was 7.5 µM (active).

Regarding `CCOC(=O)CC(SP(=S)(OC)OC)C(=O)OCC` (stereo not drawn), the outcome in assay [1], in assay [2], in assay [3], in assay [4], in assay [5] and in assay [6] was inactive. For the same compound, the result in [7] and in assay [8] was inactive.

`CCOC(=O)C(Cl)Cc1cc(-n2nc(C)n(C(F)F)c2=O)c(F)cc1Cl` (stereo not drawn): the result in [1], in assay [2], in assay [3], in [4], in assay [5] and in [6] was inactive. Moreover, the result in [7] and in [8] was inactive.

Turning to `CCCCNC(=O)OCC#CI`, the half-maximal activity concentration (AC50) in assay [1] is 30.5 µM (active) and 30.6 µM (active); in [2], 4.72 µM (active) and 36.3 µM (active); in assay [3], 24.6 µM (active); in assay [4], 3.5 µM (active) and 5.34 µM (active); in [5], 12.7 µM (active) and 13.9 µM (active); in [6], 11.1 µM (active) and 14.6 µM (active). The AC50 in assay [7] is 7.69 µM (active) and 7.7 µM (active); in assay [8], 11.6 µM (active); in assay [9], 10.2 µM (active) and 11 µM (active). Besides, the result in [3] and in [8] was inactive.

Turning to `N#Cc1nn(-c2c(Cl)cc(C(F)(F)F)cc2Cl)c(N)c1S(=O)C(F)(F)F` (stereo not drawn), the AC50 is 24.9 µM (active) in assay [1]; 21.9 µM (active) in assay [2]; 2.24 µM (active) in [4]; 23.6 µM (active) in assay [6]; 1.71 µM (active) in [8]. The outcome in assay [3], in assay [5] and in assay [7] was inactive.

For `CCc1nn(C)c(C(=O)NCc2ccc(C(C)(C)C)cc2)c1Cl`, the outcome in assay [1], in [3], in [5], in assay [6] and in assay [8] was inactive. For the same compound, the AC50 was 13.2 µM (active) in [2], 28.8 µM (active) in assay [4] and 20 µM (active) in assay [7].

With `CC(C)(C)c1ccc(CSc2cnn(C(C)(C)C)c(=O)c2Cl)cc1`, the outcome in [1], in assay [3], in [4], in [5], in [6] and in assay [8] was inactive. The AC50 in assay [2] is 31.8 µM (active); in [7] it was 12.9 µM (active).

On to `CC(C)Oc1cc(-n2nc(C(C)(C)C)oc2=O)c(Cl)cc1Cl`, for which the outcome in assay [1], in assay [3], in assay [5], in assay [6], in assay [7] and in assay [8] was inactive. In addition, the AC50 in assay [2] is 25.7 µM (active); in assay [4], 29.8 µM (active).

For the compound `N#Cc1cc(Br)c(O)c(Br)c1`, the outcome in [1], in assay [2], in assay [3], in [6], in [7] and in assay [8] was inactive. The outcome in assay [9] was inactive. Also, the AC50 in [4] was 10.9 µM (active); in [5], 405 nM (active).
